This is part of a sample that, as a whole, favours compounds with a hit. Of some 83,000 tested, about 20% had one in any assay.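 Negative percent growth values reflect cell death: -40 means 40% of the cells present at the start died, and -100 means all died.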 Active and inactive are the calls of the source. Rule for the calls: active = growth percent below 10; inactive = the rest.
How the values were obtained:
Test in all cases: NCI-60 one-dose screen, 48 h (100 = growth as untreated, 0 = no growth, -100 = all killed)
Conditions in all cases: 10 µM unless noted
[1] = system: T-47D breast
[2] = system: BT-549 breast
[3] = system: MDA-MB-435 melanoma
[4] = system: SW-620 colon
[5] = system: MCF7 breast
[6] = system: HCT-116 colon
[7] = system: HCC-2998 colon
[8] = system: KM12 colon

Measured: growth

CCN(CC)CCn1nc2c3c(cccc3c1=O)-c1ccccc1-2
active: [1] 9.48% | [5] 4.36%
inactive: [2] 59.3% | [3] 39.7% | [4] 14.3% | [6] 16.3% | [7] 34.7% | [8] 34%

Cc1cc(NCCCCNc2ccnc3cc(Cl)ccc23)nc(Nc2ccc(C(=O)N3CCCCC3)cc2)n1
active: [1] -23.5% | [3] -84.3% | [4] -70.2% | [5] -49.1% | [6] -48.9% | [7] -37.5%
inactive: [2] 92.9% | [8] 25.8%

O=c1[nH]ccc2nc(N3CCC(O)CC3)nc(Nc3ccc(N4CCOCC4)cc3)c12
active: [8] 8.57%
inactive: [1] 73% | [2] 29.7% | [3] 40.6% | [4] 39.6% | [5] 44.2% | [6] 22.8% | [7] 80.3%

COc1cc(OC)cc(C2CC(=O)Nc3c2c(C)nn3-c2nc3ccccc3[nH]2)c1 (stereo not given)
inactive: [1] 12.6% | [2] 39.1% | [4] 24% | [7] 69.1% | [8] 30.5%
active: [3] 9.66% | [5] 7.95% | [6] 0.333%

Clc1cc(Cl)cc(Nc2ccc3cc(OCCCN4CCOCC4)ccc3n2)c1
inactive: [1] 32% | [2] 88.5% | [3] 34.1% | [6] 19.8%
active: [4] -8.79% | [5] 8.56% | [7] -17.6% | [8] 8.59%

O=C1Nc2ccc(F)cc2C12Nc1cc(Cl)ccc1S2 (stereo not given)
inactive: [1] 40% | [2] 67.7% | [3] 97.5% | [4] 106% | [5] 60.3% | [6] 85.7% | [7] 99.5% | [8] 90.5%

CC1=NOC(=O)/C1=C\c1ccc(O)cc1
inactive: [1] 104% | [2] 107% | [3] 102% | [4] 102% | [5] 94.6% | [6] 103% | [7] 109% | [8] 101%

Cc1cc(C)c2c(-c3nnc(N)s3)cc(=O)oc2c1
inactive: [1] 99.6% | [2] 98.8% | [3] 94.3% | [4] 98.2% | [5] 92.2% | [6] 102% | [7] 108% | [8] 98.8%

CCN(CC)c1ccc2nc3c4ccccc4c(=NC(=O)c4ccccc4-c4c5ccc(N(CC)CC)cc5[o+]c5cc(N(CC)CC)ccc45)cc-3oc2c1
active: [3] -86.2% | [4] -38.7% | [5] -87.6% | [6] -26.8% | [8] -3%
inactive: [1] 63.6% | [2] 60.1% | [7] 15.9%

N#Cc1c(N)nc2c(C#N)c(NC(=O)c3ccccc3)nn2c1-c1ccccc1
inactive: [1] 68.2% | [2] 97.6% | [3] 96.7% | [4] 103% | [5] 75.8% | [6] 92.7% | [7] 103% | [8] 95.7%

COc1ccccc1NC(=O)N/C(N)=N/c1nc2ccccc2s1
inactive: [1] 52.2% | [2] 50.8% | [4] 25.6% | [5] 20.3% | [6] 13.4% | [7] 28.6% | [8] 10.4%
active: [3] -18.6%

COC(=O)[C@]12CC[C@@H](C)[C@H](C)[C@@H]1C1=CC[C@@H]3[C@@]4(C)C(C=O)=C[C@@](C)(COC(C)=O)[C@@H]4C(=O)C[C@@]3(C)[C@]1(C)CC2
active: [6] 5.18%
inactive: [1] 39% | [2] 32.4% | [3] 50.5% | [4] 29.1% | [5] 22.7% | [7] 40% | [8] 28.4%

O=C1CCC2=C3C4CCCCC4C(=O)C4CCCC(OC2C1)C34 (stereo not given)
inactive: [1] 46.4% | [5] 12.8%
active: [2] 7.09% | [3] -68% | [4] 4.34% | [6] -7.43% | [8] -2.73%

Cn1c(=O)c2c(nc(Cl)n2CCl)n(C)c1=O
inactive: [1] 103% | [2] 61.8% | [3] 43.5% | [4] 45.9% | [5] 84.4% | [6] 95.9% | [8] 116%

COc1cc(N2C(=O)c3nccnc3C2=O)cc(OC)c1OC
inactive: [1] 96.9% | [2] 95.2% | [3] 107% | [4] 104% | [5] 95.7% | [6] 103% | [8] 110%

Cn1c(=O)c2[nH]c(NN)nc2n(C)c1=O
inactive: [1] 104% | [2] 84.7% | [3] 106% | [4] 97.8% | [5] 104% | [6] 102% | [8] 119%

CCN(CC)Cc1cccc(C(=O)OC)c1
inactive: [1] 88.3% | [2] 93.1% | [3] 101% | [4] 101% | [5] 90.9% | [7] 102% | [8] 102%

Cc1ccccc1NC(=O)N/C(N)=N/c1nc(C)c(C)s1
active: [3] -46.9%
inactive: [1] 36.2% | [2] 66.3% | [4] 25% | [5] 21.4% | [7] 22.1% | [8] 35%

N#CC1=C(c2ccc(Br)cc2)NC(SCC(=O)c2ccc(Br)cc2)NC1=O (stereo not given)
inactive: [1] 92.8% | [2] 99.1% | [3] 103% | [4] 101% | [5] 101% | [6] 96.5% | [7] 106% | [8] 101%

COc1ccc(-c2c(N)n[nH]c2-c2ccc(Cl)cc2O)cc1OC
inactive: [1] 91.2% | [2] 105% | [3] 69.7% | [4] 102% | [5] 86% | [6] 90.1% | [8] 83%

CCOC(=O)c1csc(NC(=O)COc2cccc(/C=C3\Oc4cc(OC)ccc4C3=O)c2)n1
inactive: [1] 68.9% | [2] 84.7% | [3] 90.5% | [4] 108% | [5] 81.1% | [6] 90.7% | [8] 83.9%

CCCCCCCCCCCCCCCCCC1=NCCN1CCOC1=C(Cl)C(=O)c2ccccc2C1=O
active: [4] 7.23%
inactive: [1] 12.6% | [2] 68% | [3] 95.5% | [5] 65.6% | [6] 43.6% | [7] 100% | [8] 51%

O=c1ccn2nc3ccccc3c2[nH]1
inactive: [1] 95% | [2] 98.2% | [3] 118% | [4] 114% | [5] 107% | [6] 103% | [8] 112%

O=C1c2cccc(NCCN=Cc3cc([N+](=O)[O-])ccc3O)c2C(=O)c2c(NCCN=Cc3cc([N+](=O)[O-])ccc3O)cccc21
inactive: [1] 75.8% | [2] 107% | [3] 99.3% | [4] 29.8% | [5] 20.8% | [6] 33.3% | [8] 46.8%

CCN(CC)c1ccc(C(=O)c2ccc(N(CC)CC)cc2)cc1
inactive: [1] 20.1% | [4] 26.4% | [5] 13.5% | [6] 10.2% | [8] 25.1%
active: [2] 4.9% | [3] 0.459%

O=C1Nc2ccccc2/C1=C/c1cn(C(=O)c2c(Cl)cccc2Cl)c2ccccc12
inactive: [1] 47.7% | [2] 51.7% | [3] 85.7% | [4] 45.5% | [5] 22.9% | [6] 26.1% | [8] 54.8%

Cc1ccc(S(=O)(=O)N/N=C\c2cc(Cl)ccc2O)cc1
inactive: [1] 86% | [2] 91.7% | [3] 82% | [4] 81.4% | [5] 82.6% | [6] 48.2% | [8] 108%

COc1ccc(C(=O)Nn2c(NCC(=O)N3c4ccccc4Sc4ccccc43)nnc2-c2ccc(O)cc2)cc1
inactive: [1] 106% | [2] 96.5% | [3] 102% | [4] 104% | [5] 111% | [6] 101% | [8] 109%

CN1CCN(CC(=O)Nc2nc(-c3cccc(NS(=O)(=O)c4cccc5c(N(C)C)cccc45)c3)cs2)CC1
inactive: [1] 64.3% | [2] 97.1% | [3] 68.4% | [4] 62.6% | [5] 49.9% | [6] 88.4% | [7] 53.6% | [8] 71.4%

CCN(CC)CCCNc1ccc(Nc2ccc(OC)cc2)cc1
inactive: [1] 118% | [2] 59% | [3] 82.7% | [4] 49.7% | [5] 110% | [6] 82.2% | [8] 85.3%

Source: PubChem BioAssay (NCI)
